Laboratory results as given in the supplement of paper PMC13380429.

Tested on: Vero E6 infected with SARS-CoV-2
Test: inhibition of SARS-CoV-2 cytopathic effect; higher = more antiviral protection, active = above 15
Conditions: 48 h

Measured: inhibition of SARS-CoV-2 cytopathic effect

CC(ONC(=O)c1cc(C(F)(F)F)cc(C(F)(F)F)c1)C(=O)Nc1ccc(Cl)cc1 (stereo not given)
inactive: 1 nM 1.52% | 8.33 nM -0.64% | 100 nM 0.05% | 833.33 nM -2.31% | 10000 nM 5.49%

CC(Cc1cccc(C(F)(F)F)c1)NCCOC(=O)c1ccccc1 (stereo not given) [benfluorex]
inactive: 1 nM 0.5% | 8.33 nM 0.35% | 100 nM -0.24% | 833.33 nM -1.03% | 10000 nM 0.26%

CCCCCCCCCC(=O)O[C@H]1CC[C@H]2[C@@H]3CCC4=CC(=O)CC[C@@H]4[C@H]3CC[C@]12C [Nandrolone decanoate]
inactive: 1 nM 0.16% | 8.33 nM 0.18% | 100 nM -0.72% | 833.33 nM 0.02% | 10000 nM -4.93%

CN(c1ccccc1CNc1nc(Nc2ccc3c(c2)CC(=O)N3)ncc1C(F)(F)F)S(C)(=O)=O
inactive: 1 nM -0.17% | 8.33 nM -0.35% | 100 nM -2.19% | 833.33 nM -5.19% | 10000 nM -15.4%

c1ccc(Oc2nc(NC3CCCCC3)c3[nH]cnc3n2)cc1
inactive: 1 nM 0.79% | 8.33 nM -0.47% | 100 nM -1.37% | 833.33 nM -1.49% | 10000 nM -6.42%

COC(=O)[C@H](Cc1cccc(C(=N)N)c1)[C@@H](C)NC(=O)c1ccc(-c2cc[n+]([O-])cc2)cc1 [otamixaban]
inactive: 1 nM -2.31% | 8.33 nM -2.54% | 100 nM -1.48% | 833.33 nM -0.51% | 10000 nM -3.22%

CC(C)=CCC/C(C)=C/CC/C(C)=C/CC[C@]1(C)CCc2cc(O)cc(C)c2O1 [delta-tocotrienol]
inactive: 1 nM 0.39% | 8.33 nM -1.44% | 100 nM 2.83% | 833.33 nM 7.95% | 10000 nM 2.88%
